Results published in PubChem BioAssay.
Records with an inconclusive call do not appear. Calls of active or inactive are those of the source.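 The calls were made as follows, unless noted: active = RAM network inhibition above 8.4% in each of two replicates, 3 SD over the compound average; inconclusive = above 8.4% inhibition in only one replicate; inactive = 8.4% inhibition or less in each replicate.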

Experiments:
[1] = Her2 expression decrease, cell viability multiplex – SKBR3 breast tumor cells, AlphaScreen, ATP viability, primary screen (AID 461;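 active = Her2 level under about 52% in both replicate screens, with viability over 70% of control, limit read from the data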;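 as to Her2 level: lower value means less Her2 protein in the cells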;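 as to viability: percent of carrier control wells set as 100% viability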); settings: SKBR3 Her2 protein level, 18-24 h, measured here: SKBR3 viability, ATP luminescence, at 10 µM
[2] = target: Receptor tyrosine-protein kinase erbB-2 (Homo sapiens) (UniProt P04626); test: as above; settings: 18-24 h, at 10 µM, stronger effect = lower value
Receptor tyrosine-protein kinase erbB-2 (Homo sapiens), sequence (P04626 whole entry, looked up): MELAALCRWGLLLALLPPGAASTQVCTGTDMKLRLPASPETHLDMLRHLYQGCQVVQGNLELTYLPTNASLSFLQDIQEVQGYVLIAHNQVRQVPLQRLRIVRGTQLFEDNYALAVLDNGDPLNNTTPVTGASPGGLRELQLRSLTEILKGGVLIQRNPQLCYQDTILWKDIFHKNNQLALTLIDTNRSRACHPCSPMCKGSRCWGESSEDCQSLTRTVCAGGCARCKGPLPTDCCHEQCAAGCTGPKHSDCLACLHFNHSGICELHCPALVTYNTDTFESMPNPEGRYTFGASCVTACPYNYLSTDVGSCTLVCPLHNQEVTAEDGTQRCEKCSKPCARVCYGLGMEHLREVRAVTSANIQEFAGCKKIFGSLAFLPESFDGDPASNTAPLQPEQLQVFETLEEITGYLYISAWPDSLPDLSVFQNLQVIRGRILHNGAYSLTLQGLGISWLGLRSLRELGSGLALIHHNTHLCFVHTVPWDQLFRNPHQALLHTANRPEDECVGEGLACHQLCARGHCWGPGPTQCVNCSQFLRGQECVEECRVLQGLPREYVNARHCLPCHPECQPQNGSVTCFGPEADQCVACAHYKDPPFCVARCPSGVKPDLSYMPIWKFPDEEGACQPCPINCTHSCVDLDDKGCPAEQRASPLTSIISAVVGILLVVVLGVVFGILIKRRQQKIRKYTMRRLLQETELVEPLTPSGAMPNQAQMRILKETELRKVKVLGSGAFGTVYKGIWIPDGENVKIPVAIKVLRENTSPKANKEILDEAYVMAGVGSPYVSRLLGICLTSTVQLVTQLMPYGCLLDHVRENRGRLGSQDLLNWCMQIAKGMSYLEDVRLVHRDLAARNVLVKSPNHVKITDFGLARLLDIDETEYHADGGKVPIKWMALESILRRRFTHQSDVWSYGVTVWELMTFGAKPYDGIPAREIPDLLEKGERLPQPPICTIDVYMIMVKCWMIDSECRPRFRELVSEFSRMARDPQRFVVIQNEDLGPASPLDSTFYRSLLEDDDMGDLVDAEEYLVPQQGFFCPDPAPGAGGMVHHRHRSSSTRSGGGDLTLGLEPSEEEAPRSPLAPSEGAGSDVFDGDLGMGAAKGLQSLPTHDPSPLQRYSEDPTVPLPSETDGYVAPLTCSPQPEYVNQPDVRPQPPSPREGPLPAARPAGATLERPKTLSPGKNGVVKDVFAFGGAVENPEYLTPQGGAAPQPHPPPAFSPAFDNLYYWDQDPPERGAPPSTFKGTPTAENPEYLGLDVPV

[3] = reduced viability of SK-BR-3 breast cancer cells – cell-based, 24 h, human, pilot screen (AID 572;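 active = viability at or below 10% of carrier control in both of two separate runs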;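 also: compound exposure lasted between 18 and 24 h rather than exactly 24 h; 100% = carrier-treated control wells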); settings: SK-BR-3 viability, CellTiter-Glo luminescence, at 10 µM, stronger effect = lower value
[4] = HUVEC growth inhibition – cell-based, human, primary screen (AID 575;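 active = viability at or below 30% in both replicate assays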;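 also: 100% = median of untreated cell wells with 0.1% DMSO on each plate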); settings: HUVEC proliferation, CellTiter-Glo luminescence, 72 h; at 10 µM; stronger effect = lower value
[5] = H69AR cell proliferation blockers – human, duplicate replicates, primary screen (AID 580;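 active = viability at or under a set limit in both replicates, limit being median viability minus 3 SD, cut at about 48% in these data, passing the limit was not always enough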;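 also: 100% = mean luminescence of untreated wells and 0% = no signal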); settings: H69AR lung tumor cells viability, ATP luminescence, 72 h; at 10 µM; stronger effect = lower value
[6] = MRP1 drug-resistance reversers in H69AR cells – cell-based, doxorubicin co-treatment, pilot screen (AID 601;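 active = viability loss from added drug above about 55%, and viability with drug at most 40%, in both replicates, limit read from the data, passing the limit was not always enough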); settings: CellTiter-Glo, 72 h, at 10 µM; for differential viability (reversal): stronger effect = higher value
[7] = yeast transport mutant growth inhibition pilot in 384-well plates, post-Golgi transport modulator project (AID 636; in the data active = inhibition above about 31%); settings: absorbance 615 nm, about 18 h, stronger effect = higher value
[8] = growth suppression of yeast trafficking mutant, preliminary HTS, modulators of trafficking downstream of Golgi apparatus project, 1536-format plate, OD 615 nm (AID 637; in the data active = inhibition above about 30%); settings: yeast transport mutant growth, absorbance 615 nm, 18 h; stronger effect = higher value
[9] = S. cerevisiae growth inhibition in permissive medium (OD615), pilot counter-assay for S. cerevisiae lifespan shortening project, permissive growth control (AID 705;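 active = growth inhibition above 25% in both replicates, a cutoff set 3 SD above the mean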); settings: OD615, 24 h, at 10 µM, stronger effect = higher value
[10] = S. cerevisiae growth inhibition in restrictive medium, OD615, pilot screen, restrictive growth control, yeast lifespan reduction project (AID 706;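 active = growth inhibition above a set limit, 3 SD over mean compound inhibition, in both replicates, cut at about 43% in these data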;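 also: modified DeaD lifespan yeast strain shifted to restrictive glucose medium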); settings: OD615, 48 h, at 10 µM, stronger effect = higher value
[11] = doxorubicin toxicity protection in MRP-1 cells – H69AR cells, CellTiter-Glo, duplicate, MRP-1 activator project, pilot screen (AID 807;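 active = viability increase at or above a cutoff of the median across tested compounds plus 3 SD, cut at about 8.5% in these data, passing the limit was not always enough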;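 also: compound pretreatment 18-22 h then 72 h combined with doxorubicin; 0% = doxorubicin alone and 100% = vehicle without doxorubicin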); settings: H69AR viability with doxorubicin, CellTiter-Glo luminescence; at 10 µM; stronger effect = higher value
[12] = viability of HCT116 without oncogenic beta-catenin – human colon tumor cells, pilot screen (AID 823;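 active = cell viability at or below a set limit in both duplicate runs, the limit being the all-compound median minus 4 SD, cut at about 23% in these data, passing the limit was not always enough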;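 also: 0% = wells killed by 20 µM Hyamine and 100% = untreated DMSO cell wells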); settings: HCT116 beta-catenin knockout viability, CellTiter-Glo, 60 h; at 10 µM; stronger effect = lower value
[13] = viability of PTEN-null HCT116 cells – cell-based, HCT116 clonal line, CellTiter-Glo, pilot screen (AID 824;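 active = viability at or below 27.92% in each of two runs, the all-compound median minus 4 SD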;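 also: 0% = 20 µM Hyamine control and 100% = vehicle cell control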); settings: HCT116 PTEN-deleted viability, 60 h, at 10 µM, stronger effect = lower value
[14] = RAM pathway blockade in budding yeast – dse1pr::URA3 reporter, 5-FOA selection, pilot screen (AID 869;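 active = inhibition over a set limit, the all-compound mean plus 3 SD, in both replicate runs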;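 also: 0% = DMSO wells with no growth and 100% = 10 µM 1-NA-PP1 with full growth; RAM network block rescues cells from 5-FOA so hits raise OD615 growth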); settings: S. cerevisiae dse1pr::URA3 5-FOA growth, OD615, 2 d; at 10 µM; stronger effect = higher value; strain carries analog-sensitive mutant Cbk1 kinase
[15] = RAM signaling pathway blockade in yeast – S. cerevisiae, Pdr1DBD-CYC8 efflux-inhibited sensitized strain, primary screen (AID 1298);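 also: 0% = DMSO untreated cells without growth and 100% = 10 µM 1-NA-PP1 full growth; higher means more yeast growth rescued from 5-FOA killing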; settings: S. cerevisiae cbk1-as DSE1-URA3 strain, 5-FOA growth OD615, 2 d; at 50 µM; stronger effect = higher value
[16] = H69AR cells + 2 uM doxorubicin, measured here: viability with 2 uM doxorubicin, stronger effect = lower value
[17] = H69AR cells, compound alone cytotoxicity

| Compound | viability [1] [%] | Her2 level [2] | viability [3] | viability [4] | viability [5] | differential viability (reversal) ([6]; H69AR cells + 2 uM doxorubicin) | viability [6, 16] [%] | viability [6, 17] [%] | inhibition [7] | inhibition [8] | growth inhibition [9] | growth inhibition [10] | viability increase [11] | viability [12] | viability [13] | inhibition [14] | RAM network inhibition [15] |
| --- | --- | --- | --- | --- | --- | --- | --- | --- | --- | --- | --- | --- | --- | --- | --- | --- | --- |
| Cc1c(-n2c(CN3C(=O)c4ccccc4C3=O)nc3ccccc3c2=O)c(=O)n(-c2ccccc2)n1C | 93.5 | 110% (inactive) | 93.5% (inactive) | 105% (inactive) | 101% (inactive) | 3.82% (inactive) | 97 | 101 | -1.76% (inactive) | 4.6% (inactive) | -2.33% (inactive) | 2.67% (inactive) | -1.08% (inactive) | 102% (inactive) | 99.6% (inactive) | 1.4% (inactive) | 5.4% (inactive) |
| Cn1c(=O)c2c(nc3sccn32)n(C)c1=O | 106 | 109% (inactive) | 106% (inactive) | 112% (inactive) | 87.7% (inactive) | -1.71% (inactive) | 89.4 | 87.7 | -3.51% (inactive) | -4.1% (inactive) | -7.3% (inactive) | -10.3% (inactive) | -1.33% (inactive) | 101% (inactive) | 99.4% (inactive) | 1.48% (inactive) | 2.73% (inactive) |
| Cn1nnc2cc(C(=O)N3CCCCCC3)ccc21 | 81.5 | 99.5% (inactive) | 81.5% (inactive) | 81.7% (inactive) | 105% (inactive) | 10.6% (inactive) | 94.3 | 105 | -4.73% (inactive) | -6.23% (inactive) | -10.5% (inactive) | -19.7% (inactive) | -0.53% (inactive) | 109% (inactive) | 96% (inactive) | 0.345% (inactive) | 1.87% (inactive) |
| CN(C)CCCN1C(=O)c2oc3ccc(Cl)cc3c(=O)c2C1c1cccnc1 (stereo not given) | 100 | 90.5% (inactive) | 100% (inactive) | 96.7% (inactive) | 83% (inactive) | 3.07% (inactive) | 79.9 | 83 | -2.93% (inactive) | 3.5% (inactive) | -2.16% (inactive) | 4.2% (inactive) | -1.8% (inactive) | 93.5% (inactive) | 92.7% (inactive) | 0.22% (inactive) | -2.19% (inactive) |
| CCCCn1c(CN2CCN(c3ccccc3)CC2)nc2c1c(=O)n(C)c(=O)n2C | 89 | 105% (inactive) | 89% (inactive) | 85.7% (inactive) | 85.6% (inactive) | 19.2% (inactive) | 66.4 | 85.6 | -2.27% (inactive) | -3.67% (inactive) | -4.55% (inactive) | 1.55% (inactive) | -3.11% (inactive) | 36.1% (inactive) | 65.2% (inactive) | 0.475% (inactive) | 2.8% (inactive) |
| CCCOC(=O)C1C2C=CC3(CN(c4cccc(Cl)c4)C(=O)C13)O2 (stereo not given) | 102 | 85% (inactive) | 102% (inactive) | 90.4% (inactive) | 83% (inactive) | -10.8% (inactive) | 93.8 | 83 | -2.93% (inactive) | -0.16% (inactive) | -4.19% (inactive) | -9.97% (inactive) | -2.05% (inactive) | 101% (inactive) | 97.4% (inactive) | -0.245% (inactive) | 3.71% (inactive) |
| COc1ccc(C(=O)c2ccc(OC)c(N)c2)cc1N | 119 | 86% (inactive) | 119% (inactive) | 49% (inactive) | 16.9% (active) | -46.3% (inactive) | 63.2 | 16.9 | 1.3% (inactive) | -1.31% (inactive) | -20% (inactive) | -17.8% (inactive) | -6.12% (inactive) | 15.2% (active) | 17% (active) | 2.53% (inactive) | 2.22% (inactive) |
| COc1ccc(C2CC(c3ccc(Cl)cc3Cl)Nc3nc(N)nn32)cc1 (stereo not given) | 94 | 92% (inactive) | 94% (inactive) | 115% (inactive) | 94% (inactive) | 3.8% (inactive) | 90.2 | 94 | -1.67% (inactive) | -0.5% (inactive) | 12.9% (inactive) | 31.5% (inactive) | 0.19% (inactive) | 85.3% (inactive) | 73.3% (inactive) | 2.17% (inactive) | 8.01% (inactive) |
| COC(=O)c1cn(NC(=O)C2CCCO2)c(=O)c2ccccc12 (stereo not given) | 109 | 76% (inactive) | 109% (inactive) | 93.7% (inactive) | 96.6% (inactive) | 4.83% (inactive) | 91.8 | 96.6 | -6.35% (inactive) | -0.49% (inactive) | -21.3% (inactive) | -23.6% (inactive) | -0.57% (inactive) | 91.2% (inactive) | 98.8% (inactive) | 1.48% (inactive) | 3% (inactive) |
| COC(=O)CSc1nnc(-c2ccncc2)o1 | 116 | 127% (inactive) | 116% (inactive) | 105% (inactive) | 95% (inactive) | 7.96% (inactive) | 87 | 95 | -3.25% (inactive) | -7.33% (inactive) | -2.71% (inactive) | -17.9% (inactive) | -2.71% (inactive) | 93.2% (inactive) | 94.2% (inactive) | 0.9% (inactive) | 0.67% (inactive) |
| O=C(Nc1cccnc1)Nc1ccccn1 | 100 | 100% (inactive) | 100% (inactive) | 105% (inactive) | 96.9% (inactive) | 9.92% (inactive) | 87 | 96.9 | -1.69% (inactive) | -2.33% (inactive) | -2.38% (inactive) | -0.12% (inactive) | -0.73% (inactive) | 99.8% (inactive) | 92.9% (inactive) | 0.185% (inactive) | 0.51% (inactive) |
| CCN(C1CCCCC1)S(=O)(=O)c1ccc(S(=O)(=O)N2CCN(CCC#N)CC2)cc1 | 105 | 114% (inactive) | 105% (inactive) | 75.8% (inactive) | 87.8% (inactive) | -10.4% (inactive) | 98.3 | 87.8 | -1.28% (inactive) | -3.5% (inactive) | 4.85% (inactive) | 3.67% (inactive) | -3.47% (inactive) | 86.6% (inactive) | 85.9% (inactive) | 0.645% (inactive) | -1.33% (inactive) |
| CCC(=O)N1CCN(c2nc(-c3ccccc3)c3c(c2C#N)CCCC3)CC1 | 105 | 93% (inactive) | 105% (inactive) | 97.2% (inactive) | 156% (inactive) | 72.2% (inactive) | 84 | 156 | -8.24% (inactive) | 4.59% (inactive) | -2.54% (inactive) | -4.34% (inactive) | -5.2% (inactive) | 75.8% (inactive) | 73.1% (inactive) | 0.35% (inactive) | 2.27% (inactive) |
| CC1(C)CC(=O)C=C(Nc2ccc(OCC(F)(F)C(F)F)cc2)C1 | 95 | 104% (inactive) | 95% (inactive) | 92.8% (inactive) | 103% (inactive) | 12.9% (inactive) | 89.9 | 103 | 0.38% (inactive) | -12.3% (inactive) | -3.99% (inactive) | 5.75% (inactive) | 1.17% (inactive) | 89.5% (inactive) | 90.2% (inactive) | -0.6% (inactive) | 3.07% (inactive) |
| CCOc1ccc(NC(=O)C(C)Sc2nnc(C)n2C)cc1 (stereo not given) | 92 | 126% (inactive) | 92% (inactive) | 97.6% (inactive) | 98.8% (inactive) | 2.75% (inactive) | 96.1 | 98.8 | -1.33% (inactive) | -1.17% (inactive) | -3.46% (inactive) | 3.31% (inactive) | -0.82% (inactive) | 95.7% (inactive) | 93.9% (inactive) | 0.705% (inactive) | -0.63% (inactive) |
| COc1ccccc1OCC(=O)N1CCN(c2ccccc2OC)CC1 | 93.5 | 124% (inactive) | 93.5% (inactive) | 111% (inactive) | 104% (inactive) | 13.2% (inactive) | 91.2 | 104 | 3.78% (inactive) | -2.7% (inactive) | -3.77% (inactive) | -2.73% (inactive) | -2.73% (inactive) | 96.9% (inactive) | 95% (inactive) | 0.87% (inactive) | -1.28% (inactive) |
| COc1ccc(CCNC(=O)CSc2nnnn2-c2ccccc2OC)cc1OC | 91 | 99.5% (inactive) | 91% (inactive) | 102% (inactive) | 90.1% (inactive) | 0.99% (inactive) | 89.1 | 90.1 | -7.33% (inactive) | -0.5% (inactive) | -2.03% (inactive) | 2.95% (inactive) | -2.14% (inactive) | 86.9% (inactive) | 92.3% (inactive) | 1.64% (inactive) | 6.51% (inactive) |
| C=CCNC(=O)CSc1nc2sc(C)c(C)c2c(=O)[nH]1 | 96.5 | 95.5% (inactive) | 96.5% (inactive) | 90.1% (inactive) | 78.2% (inactive) | -7.53% (inactive) | 85.7 | 78.2 | -3.33% (inactive) | 1% (inactive) | -10.2% (inactive) | -4.47% (inactive) | -1.02% (inactive) | 110% (inactive) | 97.1% (inactive) | 3.06% (inactive) | 5.1% (inactive) |
| Cc1ccc2cccc(SCC(=O)N3CCOCC3)c2n1 | 103 | 89.5% (inactive) | 103% (inactive) | 61% (inactive) | 90.7% (inactive) | -0.48% (inactive) | 91.2 | 90.7 | -4.03% (inactive) | -3.5% (inactive) | 2.63% (inactive) | 24.3% (inactive) | -2.53% (inactive) | 98.9% (inactive) | 101% (inactive) | 2.27% (inactive) | 1.88% (inactive) |
| CCN(CC)C(=O)COC(=O)c1ccc(O)cc1 | 90.5 | 102% (inactive) | 90.5% (inactive) | 103% (inactive) | 91.2% (inactive) | -5.45% (inactive) | 96.7 | 91.2 | 1.73% (inactive) | -5.97% (inactive) | -6.88% (inactive) | -17.4% (inactive) | 0.25% (inactive) | 95.6% (inactive) | 101% (inactive) | 1.32% (inactive) | -0.27% (inactive) |
